The supplement of paper PMC9446081
± gives the standard deviation of the averaged measurements.

Columns and labels:
Experiment in all cases: relative enzymatic activity vs untreated control (fraction); higher = less inhibition
Details in all cases: 100 µM; incubation time: 2 h at 37 C
DNA gyrase = test system: DNA gyrase
Experimental: (§1)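 In vitro enzymatic inhibition assays (ProFoldin kits) for 12 purified essential E. coli enzymes or complexes, each treated with 218 active antibacterial compounds at 100 µM for 2 h at 37°C. Read-outs were fluorescence or absorbance (phosphate detection, dye binding), converted to activity via standard curves and expressed relative to untreated DMSO controls.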

DNA helicase = DNA helicase (UniProt P0ACB1)
Experimental: as §1

DNA ligase = DNA ligase (UniProt B1XA82)
Experimental: as §1

DNA polymerase = DNA polymerase (UniProt P10443)
Experimental: as §1

DNA primase = DNA primase (UniProt P0ABS7)
Experimental: as §1

GlmU = GlmU (UniProt A7ZTU1)
Experimental: as §1

Guanlyate kinase = Guanlyate kinase (UniProt Q0TBG1)
Experimental: as §1

MurA = MurA (UniProt Q3YX52)
Experimental: as §1

RNA polymerase = test system: RNA polymerase
Experimental: as §1

MurA, sequence (Q3YX52 whole entry): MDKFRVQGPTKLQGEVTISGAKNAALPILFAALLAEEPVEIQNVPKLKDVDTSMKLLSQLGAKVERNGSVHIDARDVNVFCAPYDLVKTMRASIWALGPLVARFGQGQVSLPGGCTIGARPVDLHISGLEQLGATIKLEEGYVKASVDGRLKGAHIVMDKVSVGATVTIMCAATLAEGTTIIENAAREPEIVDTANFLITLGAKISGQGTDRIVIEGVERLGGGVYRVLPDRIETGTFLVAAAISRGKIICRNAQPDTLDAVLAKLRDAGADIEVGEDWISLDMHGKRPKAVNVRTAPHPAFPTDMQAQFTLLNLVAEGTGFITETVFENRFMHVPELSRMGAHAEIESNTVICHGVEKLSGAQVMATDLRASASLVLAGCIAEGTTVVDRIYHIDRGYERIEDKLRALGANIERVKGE
Guanlyate kinase, sequence (Q0TBG1 whole entry): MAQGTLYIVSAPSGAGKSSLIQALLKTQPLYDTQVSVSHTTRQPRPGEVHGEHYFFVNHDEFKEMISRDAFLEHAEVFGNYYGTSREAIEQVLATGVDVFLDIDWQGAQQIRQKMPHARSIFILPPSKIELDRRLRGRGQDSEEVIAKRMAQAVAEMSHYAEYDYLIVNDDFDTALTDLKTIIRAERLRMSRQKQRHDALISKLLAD
DNA polymerase, sequence (P10443 whole entry): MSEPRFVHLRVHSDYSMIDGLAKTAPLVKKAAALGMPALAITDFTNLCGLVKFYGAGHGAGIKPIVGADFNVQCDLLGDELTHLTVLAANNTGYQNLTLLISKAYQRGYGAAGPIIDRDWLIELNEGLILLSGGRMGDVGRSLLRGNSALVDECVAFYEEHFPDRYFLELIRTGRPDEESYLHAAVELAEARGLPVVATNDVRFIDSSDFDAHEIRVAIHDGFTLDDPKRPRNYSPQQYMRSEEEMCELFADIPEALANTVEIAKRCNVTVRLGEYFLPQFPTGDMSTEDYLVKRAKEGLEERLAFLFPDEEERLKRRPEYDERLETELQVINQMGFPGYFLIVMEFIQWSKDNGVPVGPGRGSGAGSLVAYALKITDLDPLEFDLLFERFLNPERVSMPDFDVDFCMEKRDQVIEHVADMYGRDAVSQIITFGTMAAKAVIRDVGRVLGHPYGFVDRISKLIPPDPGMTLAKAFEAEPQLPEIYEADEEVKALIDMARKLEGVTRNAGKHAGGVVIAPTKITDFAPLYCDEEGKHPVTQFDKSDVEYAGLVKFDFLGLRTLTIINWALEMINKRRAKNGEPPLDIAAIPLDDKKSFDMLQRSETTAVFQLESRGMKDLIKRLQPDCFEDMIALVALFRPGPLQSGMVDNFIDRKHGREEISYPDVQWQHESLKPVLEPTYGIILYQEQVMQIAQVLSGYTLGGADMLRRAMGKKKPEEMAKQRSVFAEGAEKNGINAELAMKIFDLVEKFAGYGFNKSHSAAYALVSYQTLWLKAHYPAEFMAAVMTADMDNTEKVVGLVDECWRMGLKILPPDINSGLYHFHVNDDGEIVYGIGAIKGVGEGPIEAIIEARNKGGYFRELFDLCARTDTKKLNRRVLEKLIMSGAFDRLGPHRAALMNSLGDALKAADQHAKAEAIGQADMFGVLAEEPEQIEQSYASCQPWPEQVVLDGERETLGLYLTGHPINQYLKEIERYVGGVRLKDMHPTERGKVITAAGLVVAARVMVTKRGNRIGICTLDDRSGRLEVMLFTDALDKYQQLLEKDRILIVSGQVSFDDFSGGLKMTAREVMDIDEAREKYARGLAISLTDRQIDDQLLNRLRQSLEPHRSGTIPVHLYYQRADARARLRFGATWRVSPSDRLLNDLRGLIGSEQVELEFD
DNA ligase, sequence (B1XA82 whole entry): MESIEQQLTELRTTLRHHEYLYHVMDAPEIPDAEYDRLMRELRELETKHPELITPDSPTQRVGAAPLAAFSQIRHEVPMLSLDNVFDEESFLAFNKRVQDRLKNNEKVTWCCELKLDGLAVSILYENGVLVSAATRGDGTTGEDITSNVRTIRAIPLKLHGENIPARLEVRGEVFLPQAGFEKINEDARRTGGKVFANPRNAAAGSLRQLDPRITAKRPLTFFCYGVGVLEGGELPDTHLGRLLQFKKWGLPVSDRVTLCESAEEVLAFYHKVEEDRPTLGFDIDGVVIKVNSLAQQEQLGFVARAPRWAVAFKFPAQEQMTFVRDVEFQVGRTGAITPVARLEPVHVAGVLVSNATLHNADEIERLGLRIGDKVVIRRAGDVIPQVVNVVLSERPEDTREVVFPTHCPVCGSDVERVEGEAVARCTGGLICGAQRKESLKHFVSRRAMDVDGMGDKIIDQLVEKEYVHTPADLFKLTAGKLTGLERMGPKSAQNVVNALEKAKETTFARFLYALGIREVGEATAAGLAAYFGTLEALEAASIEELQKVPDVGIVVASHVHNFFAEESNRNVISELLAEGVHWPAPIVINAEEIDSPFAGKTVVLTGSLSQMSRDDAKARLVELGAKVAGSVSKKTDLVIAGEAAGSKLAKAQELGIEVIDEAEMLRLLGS
DNA helicase, sequence (P0ACB1 whole entry): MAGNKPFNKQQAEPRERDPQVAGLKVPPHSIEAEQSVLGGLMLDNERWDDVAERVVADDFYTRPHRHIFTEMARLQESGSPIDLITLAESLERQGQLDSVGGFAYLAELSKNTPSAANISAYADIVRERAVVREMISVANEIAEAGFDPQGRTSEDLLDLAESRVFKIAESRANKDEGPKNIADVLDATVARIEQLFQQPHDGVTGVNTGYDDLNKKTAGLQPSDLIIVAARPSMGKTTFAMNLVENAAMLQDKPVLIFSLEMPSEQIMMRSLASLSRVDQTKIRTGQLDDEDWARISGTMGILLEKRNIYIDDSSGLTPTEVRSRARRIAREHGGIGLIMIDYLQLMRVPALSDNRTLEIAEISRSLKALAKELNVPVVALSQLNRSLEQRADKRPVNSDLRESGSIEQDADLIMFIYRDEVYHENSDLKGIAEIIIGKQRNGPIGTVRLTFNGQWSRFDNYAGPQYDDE
GlmU, sequence (A7ZTU1 whole entry, looked up): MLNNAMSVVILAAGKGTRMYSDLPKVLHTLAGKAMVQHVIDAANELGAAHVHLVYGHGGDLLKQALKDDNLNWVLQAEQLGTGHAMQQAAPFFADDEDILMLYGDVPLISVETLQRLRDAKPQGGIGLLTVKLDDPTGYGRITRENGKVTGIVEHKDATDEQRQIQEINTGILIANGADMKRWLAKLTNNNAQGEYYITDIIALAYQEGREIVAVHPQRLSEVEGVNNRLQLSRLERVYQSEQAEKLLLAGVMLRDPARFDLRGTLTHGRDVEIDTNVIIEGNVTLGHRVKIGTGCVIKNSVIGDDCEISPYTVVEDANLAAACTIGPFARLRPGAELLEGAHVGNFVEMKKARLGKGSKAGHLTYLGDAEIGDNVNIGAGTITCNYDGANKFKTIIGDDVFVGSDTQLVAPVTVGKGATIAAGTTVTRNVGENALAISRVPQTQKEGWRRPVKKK
DNA primase, sequence (P0ABS7 whole entry): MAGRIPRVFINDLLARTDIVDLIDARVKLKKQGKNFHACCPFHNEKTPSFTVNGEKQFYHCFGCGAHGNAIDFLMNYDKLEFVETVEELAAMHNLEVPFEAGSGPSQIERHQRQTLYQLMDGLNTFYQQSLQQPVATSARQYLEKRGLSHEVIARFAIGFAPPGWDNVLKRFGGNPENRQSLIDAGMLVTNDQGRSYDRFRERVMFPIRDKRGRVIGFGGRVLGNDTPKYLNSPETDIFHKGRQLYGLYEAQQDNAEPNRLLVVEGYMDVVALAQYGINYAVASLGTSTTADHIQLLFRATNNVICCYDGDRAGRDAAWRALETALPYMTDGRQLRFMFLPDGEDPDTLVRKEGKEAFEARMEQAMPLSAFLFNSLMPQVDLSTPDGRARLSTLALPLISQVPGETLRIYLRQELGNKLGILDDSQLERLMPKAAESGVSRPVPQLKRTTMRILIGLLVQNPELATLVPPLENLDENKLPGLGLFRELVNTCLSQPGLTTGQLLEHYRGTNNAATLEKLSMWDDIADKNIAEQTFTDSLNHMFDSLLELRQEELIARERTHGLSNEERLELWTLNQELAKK

SMILES	relative enzymatic activity (DNA gyrase)	relative enzymatic activity (DNA helicase)	relative enzymatic activity (DNA ligase)	relative enzymatic activity (DNA polymerase)	relative enzymatic activity (DNA primase)	relative enzymatic activity (GlmU)	relative enzymatic activity (Guanlyate kinase)	relative enzymatic activity (MurA)	relative enzymatic activity (RNA polymerase)
[O-][n+]1ccccc1[S][Zn][S]c1cccc[n+]1[O-]	0.849 ± 0.41	0.647 ± 0.14	1.08 ± 0.083	1.1 ± 0.13	0.788 ± 0.27	1.03 ± 0.0055	1.06 ± 0.052	0.109 ± 0.033	0.954 ± 0.052
CCn1cc(C(=O)[O-])c(=O)c2cc3c(cc21)OCO3.[K+]	0.128 ± 0.074	0.576 ± 0.11	1.21 ± 0.081	1.08 ± 0.18	0.826 ± 0.033	0.959 ± 0.029	0.892 ± 0.14	0.798 ± 0.13	0.7827 ± 0.0058
CN(C)[C@@H]1C(=O)[C@H](C(N)=O)C(=O)[C@@]2(O)C(=O)[C@@H]3C(=O)c4c(O)cccc4[C@@](C)(O)[C@H]3C[C@@H]12	0.891 ± 0.31	0.615 ± 0.21	0.943 ± 0.033	0.874 ± 0.1	0.801 ± 0.02	1.03 ± 0.011	0.846 ± 0.13	0.379 ± 0.13	0.7359 ± 0.0054
O=C1C=C2C(=CCOC2O)O1 (stereo unspecified)	0.0893 ± 0.13	0.409 ± 0.021	1.08 ± 0.17	0.547 ± 0.19	0.632 ± 0.14	0.811 ± 0.21	1.09 ± 0.049	0.0624 ± 0.018	0.56 ± 0.17
Oc1cc(Cl)ccc1Oc1ccc(Cl)cc1Cl	1.04 ± 0.057	0.187 ± 0.1	0.856 ± 0.26	0.495 ± 0.69	0.839 ± 0.013	1.113 ± 0.0014	1 ± 0.059	0.846 ± 0.081	0.935 ± 0.17
O=[N+]([O-])C(Br)(CO)CO	0.108 ± 0.15	0.618 ± 0.27	0.897 ± 0.11	0.327 ± 0.015	0.596 ± 0.031	0.198 ± 0.059	0.943 ± 0.084	0.0632 ± 0.019	0.348 ± 0.045
Cn1ncnc2c(=O)n(C)c(=O)nc1-2	0.373 ± 0.21	0.533 ± 0.13	1.08 ± 0.28	0.994 ± 0.056	0.758 ± 0.047	0.966 ± 0.021	0.88 ± 0.059	0.129 ± 0.027	0.587 ± 0.6
CN1C(=O)[C@]23CC4=CC=C[C@H](O)[C@H]4N2C(=O)[C@@]1(CO)SS3	0.669 ± 0.11	0.55 ± 0.14	1.06 ± 0.038	0.477 ± 0.68	0.859 ± 0.019	0.992 ± 0.012	0.947 ± 0.12	0.309 ± 0.13	0.838 ± 0.12
CN(C)[C@@H]1C(=O)C(C(N)=O)=C(O)[C@@]2(O)C(O)=C3C(=O)c4c(O)cccc4[C@](C)(O)[C@H]3C[C@@H]12	1.15 ± 0.25	0.475 ± 0.031	1.06 ± 0.1	1.11 ± 0.24	0.753 ± 0.025	1.05 ± 0.084	0.836 ± 0.089	0.144 ± 0.0081	0.809 ± 0.1
CCCCCCCCCCCCCCCC[N+](C)(C)C.[Br-]	1.21 ± 0.19	0.026 ± 0.0026	0.171 ± 0.036	0.0569 ± 0.0052	0.371 ± 0.042	0.235 ± 0.047	0.6144 ± 0.0056	0.0751 ± 0.018	0.162 ± 0.021
CC(=O)Oc1ccc(Cl)c2cccnc12	0.756 ± 0.36	0.577 ± 0.29	0.965 ± 0.18	1.09 ± 0.17	0.8364 ± 0.0049	0.987 ± 0.052	0.892 ± 0.12	0.873 ± 0.19	0.7397 ± 0.0065
CN(C)[C@@H]1C(=O)[C@@H](C(N)=O)C(=O)[C@@]2(O)C(=O)[C@H]3C(=O)c4c(O)ccc(Cl)c4[C@@](C)(O)[C@H]3C[C@@H]12	0.69 ± 0.15	0.484 ± 0.12	0.931 ± 0.077	0.474 ± 0.67	0.778 ± 0.016	1.01 ± 0.018	0.879 ± 0.079	0.617 ± 0.21	0.739 ± 0.086
CNC1C(O)C(OC2C(N)CC(N)C(OC3OC(C(C)O)C(O)C(O)C3N)C2O)OCC1(C)O (stereo unspecified)	1.19 ± 0.12	0.447 ± 0.021	1 ± 0.031	1.37 ± 0.52	0.749 ± 0.25	0.973 ± 0.059	0.936 ± 0.045	0.77 ± 0.12	0.879 ± 0.05
C[CH2][Hg][S]c1ccccc1C(=O)[O-].[Na+]	0.069 ± 0.018	0.749 ± 0.37	1.12 ± 0.031	0.94 ± 0.3	0.649 ± 0.14	1.07 ± 0.093	1.03 ± 0.11	0.212 ± 0.01	0.959 ± 0.048
O=[N+]([O-])c1ccc(N(CCO)CCO)c2c1no[n+]2[O-]	1.22 ± 0.18	0.793 ± 0.094	1.49 ± 0.15	0.69 ± 0.21	0.559 ± 0.099	0.935 ± 0.067	0.448 ± 0.049	0.106 ± 0.026	0.679 ± 0.032
Cc1c(N)nc([C@H](CC(N)=O)NC[C@@H](N)C(N)=O)nc1C(=O)N[C@H](C(=O)N[C@@H](C)[C@H](O)[C@@H](C)C(=O)N[C@@H](C(=O)NCCc1nc(-c2nc(C(=O)NCCC[S+](C)C)cs2)cs1)[C@@H](C)O)[C@@H](O[C@H]1O[C@H](CO)[C@H](O)[C@@H](O)[C@H]1O[C@H]1O[C@H](CO)[C@@H](O)[C@H](OC(N)=O)[C@@H]1O)c1cnc[nH]1	0.0494 ± 0.07	0.504 ± 0.71	1.121 ± 0.005	0.911 ± 0.2	0.801 ± 0.0016	1.06 ± 0.057	1.03 ± 0.061	0.787 ± 0.087	0.875 ± 0.077
Cc1nc2c(=O)n(C)c(=O)nc-2n(C)n1	0.498 ± 0.2	0.6 ± 0.18	0.827 ± 0.053	1.04 ± 0.11	0.8 ± 0.023	0.927 ± 0.071	0.881 ± 0.045	0.131 ± 0.035	0.925 ± 0.15
CCCCCCCCCCCCCCCC[n+]1ccccc1	1.17 ± 0.056	0.0233 ± 0.0026	0.134 ± 0.0094	0.0267 ± 0.011	0.341 ± 0.023	0.19333 ± 8.8e-05	0.0415 ± 0.016	0.0717 ± 0.02	0.617 ± 0.64
CC(=O)[O][Hg][c]1ccccc1	0.0283 ± 0.04	0.415 ± 0.038	1.16 ± 0.04	0.285 ± 0.017	0.749 ± 0.28	0.987 ± 0.21	3.32 ± 0.43	0.474 ± 0.35	0.462 ± 0.044
Cc1c(N)nc([C@H](CC(N)=O)NC[C@@H](N)C(N)=O)nc1C(=O)N[C@H](C(=O)N[C@@H](C)[C@H](O)[C@@H](C)C(=O)N[C@@H](C(=O)NCCc1nc(-c2nc(C(=O)NCCC[S+](C)C)cs2)cs1)[C@@H](C)O)[C@@H](O[C@H]1O[C@H](CO)[C@H](O)[C@@H](O)[C@H]1O[C@H]1O[C@H](CO)[C@@H](O)[C@H](OC(N)=O)[C@@H]1O)c1c[nH]cn1	0.0451 ± 0.064	0.749 ± 0.38	1.26 ± 0.078	0.485 ± 0.028	0.878 ± 0.06	0.998 ± 0.07	0.96 ± 0.12	0.863 ± 0.16	0.866 ± 0.032
CN[C@H]1C[C@@H](N)[C@H](O)[C@@H](O[C@@H]2O[C@H](CO)[C@H](O)[C@@H]3O[C@@]4(O[C@H]23)O[C@H]([C@@H](N)CO)[C@H](O)[C@H](O)[C@H]4O)[C@@H]1O	0.984 ± 0.14	0.571 ± 0.16	0.95 ± 0.14	1.19 ± 0.24	0.883 ± 0.02	1.029 ± 0.0074	0.933 ± 0.098	0.86 ± 0.2	0.8209 ± 0.0048
COP(=S)(OC)Oc1cc(Cl)c(Cl)cc1Cl	1.01 ± 0.21	0.105 ± 0.011	0.991 ± 0.28	1.39 ± 0.45	0.737 ± 0.2	1.09 ± 0.043	1.07 ± 0.027	0.585 ± 0.13	0.851 ± 0.025
O=S(=O)(O)O.Oc1cccc2cccnc12	0.857 ± 0.31	0.653 ± 0.14	1.05 ± 0.1	1.34 ± 0.49	0.441 ± 0.18	0.987 ± 0.048	0.981 ± 0.14	0.768 ± 0.011	0.862 ± 0.094
CCCCCCCCCCCCCCCC[n+]1ccccc1.[Cl-]	1.22 ± 0.054	0.0141 ± 0.0023	0.581 ± 0.2	0.0538 ± 0.0068	0.3763 ± 0.00042	0.16 ± 0.039	0.2 ± 0.092	0.0629 ± 0.0016	0.2601 ± 0.0012
